Reference: the supplement of paper PMC10981050
Several values for one entry are separate records, joined by “and”; a condition that tells them apart may be missing. Equal entries are not always repeated. Structures can show the parent of a compound that is named as a salt.

Assays:
Experiment in all cases: cell viability relative to vehicle control; higher = less cytotoxic
Settings in all cases: 10 µM
[1] = system: K562
In short: (§1)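 After removal of identity-inconsistent compounds, the Selleck bioactive, kinase and epigenetic probe libraries were screened on CRISPR-edited mutant clones and isogenic wild-type clones of four leukaemia lines. Plates were 384-well, each well holding 2000 cells in 50 µL medium and receiving a single 10 µM acoustically dispensed dose. CellTiter-Glo luminescence was read 48 h later, after the supernatant was taken off. Genedata Screener was used to express viability as percent of the on-plate vehicle control.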

[2] = system: MARIMO
In short: as §1

[3] = system: MOLM14
In short: as §1

[4] = system: OCI-AML2
In short: as §1

Structure (SMILES)	cell viability ([1]; SRSF2 genotype: SRSF2 P95H/wt)	cell viability ([1]; SRSF2 genotype: SRSF2 wt/wt) [%]	cell viability ([2]; SRSF2 genotype: SRSF2 P95H/wt) [%]	cell viability ([2]; SRSF2 genotype: SRSF2 wt/wt) [%]	cell viability ([3]; SRSF2 genotype: SRSF2 P95H/wt) [%]	cell viability ([3]; SRSF2 genotype: SRSF2 wt/wt) [%]	cell viability ([4]; SRSF2 genotype: P95H/wt) [%]	cell viability ([4]; SRSF2 genotype: wt/wt) [%]
COc1ccccc1N1CCN(CCN(C(=O)C2CCCCC2)c2ccccn2)CC1	76.7% and 78.4%	77.3	67.8	73	75.4	77.3	74.9	66.3
Cc1c(C)c(NCC(=O)N(C)C2CCN(Cc3ccc(C(N)=O)cc3)CC2)c(C)c(C)c1N	103% and 95.7%	100	99.4	102	87.1	96.8	98.7	103
CCCCOc1cc(C(=O)NCCN(CC)CC)c2ccccc2n1 [Dibucaine (Cinchocaine) HCl]	94.5% and 84%	85.3	81.8	91.5	86.2	91.7	93.2	86.1
c1cc(-c2cnn3cc(-c4ccc(N5CCNCC5)cc4)cnc23)c2cccnc2c1	0.29% and 0.31%	0.27	0.3	0.3	0.26	0.32	0.24	0.25
CC#CC(=O)Nc1ccc2ncnc(Nc3cccc(Br)c3)c2c1	7.91% and 17.6%	20.9	34.7	35.5	0.84	1.92	1.61	6.95
N[C@@H](Cc1cc(I)c(O)c(I)c1)C(=O)O [3,5-Diiodotyrosine Dihydrate]	94.2% and 94.5%	97.4	97	102	96.6	99.9	100	102
Cc1[nH]c(/C=C2\C(=O)Nc3ccc(F)cc32)c(C)c1C(=O)NCCN1CCCC1 [Toceranib phosphate]	97.4% and 103%	94.5	64	53.4	5.66	7.09	11.6	19.6
CC(CCc1ccccc1)NCC(=O)c1ccc(O)c(C(N)=O)c1 (stereo unspecified) [Labetalone hydrochloride]	92.1% and 89.7%	108	96.7	102	108	104	99.7	108
O=c1cc(-c2ccc(O)cc2)oc2c([C@@H]3O[C@H](CO)[C@@H](O)[C@H](O)[C@H]3O)c(O)cc(O)c12 [Vitexin]	109% and 103%	101	108	107	101	105	103	107
CCCCCCCCC(=O)O [Nonanoic acid]	98.3% and 102%	102	108	106	98.4	102	107	97
COc1cc(C)c(/C=C/C(C)=C/C=C/C(C)=C/C(=O)O)c(C)c1C [Acitretin]	87% and 91.6%	90	79.1	88.1	87.4	89.2	32.6	52
CC(C)CCCC(C)C1CCC2C3CCC4CC(O)CCC4(C)C3CCC12C (stereo unspecified) [Dihydrocholesterol]	93% and 100%	92.6	95.2	97.3	90.2	97.6	98.3	97.6
Nc1c(CC(=O)O)cccc1C(=O)c1ccc(Br)cc1 [Bromfenac Sodium]	106% and 105%	97.3	105	98.3	102	102	107	104
Cc1nc2ccc(NC(=O)Nc3ccnc4cccnc34)cc2o1	99.3% and 105%	98.3	96.4	89.9	104	107	88.2	96.4
CCCCOc1c(C(=O)c2c(F)cc(C)cc2F)c[nH]c2nncc1-2	104% and 105%	114	72.6	84.8	68.8	87.7	57.1	59.5
CN1CCN(C2=Nc3cc(Cl)ccc3Nc3ccccc32)CC1 [Clozapine (Clozaril)]	85.7% and 106%	98.8	104	94.4	101	106	100	98.1
NCCc1c[nH]cn1 [Histamine 2HCl]	99% and 106%	105	96.7	96.1	69	82.3	110	88.3
CC1=C(C(=O)Nc2cc3cn[nH]c3cc2F)C(c2ccc(C(F)(F)F)cc2)CC(=O)N1 (stereo unspecified)	99.9% and 96.7%	95.3	89.1	98.6	36.8	91.7	23.6	42.9
CCCN1CCCC[C@H]1C(=O)Nc1c(C)cccc1C [Ropivacaine HCl]	91% and 94.8%	94.2	99.7	89	95	95.4	98	95.6

Structure (SMILES)	cell viability ([1]; SRSF2 genotype: SRSF2 P95H/wt)	cell viability ([1]; SRSF2 genotype: SRSF2 wt/wt) [%]	cell viability ([2]; SRSF2 genotype: SRSF2 P95H/wt) [%]	cell viability ([2]; SRSF2 genotype: SRSF2 wt/wt) [%]	cell viability ([3]; SRSF2 genotype: SRSF2 P95H/wt) [%]	cell viability ([3]; SRSF2 genotype: SRSF2 wt/wt) [%]	cell viability ([4]; SRSF2 genotype: P95H/wt) [%]	cell viability ([4]; SRSF2 genotype: wt/wt) [%]
NC(=O)c1ccc(N(C(N)=O)c2c(F)cccc2F)nc1-c1ccc(F)cc1F	97.7% and 97.3%	94.1	94	97.5	96.1	105	95.3	103
CC(=O)O[C@]1(C)CC[C@@]23C[C@H]1C(C)(C)[C@@H]2CC[C@H]3C [Cedryl acetate]	102% and 105%	104	103	117	101	106	112	110
C#C[C@]1(O)CC[C@H]2[C@@H]3CCc4cc(O)ccc4[C@H]3CC[C@@]21C [Ethinyl Estradiol]	71.9% and 69.8%	65	70.1	70	82.4	98.8	79.3	79.7
NS(=O)(=O)c1ccc(NC(=S)N2CCN(CC=Cc3ccccc3)CC2)cc1	85.3% and 88.8%	93.5	83.5	76.7	95.3	99.2	64.5	76.5
CCCCCCCCCCCCCCCC(=O)N[C@@H](CCSC)C(=O)NCC(=O)N[C@@H](Cc1ccc(O)cc1)C(=O)N[C@@H](CCC(N)=O)C(=O)N[C@@H](CCCCN)C(=O)N[C@@H](CCCCN)C(=O)N[C@@H](CC(C)C)C(=O)N[C@@H](CCCNC(=N)N)C(=O)N[C@@H](CO)C(=O)N[C@@H](CCSC)C(=O)N[C@H](C(=O)N[C@@H](CC(=O)O)C(=O)N[C@@H](CCCCN)C(=O)N[C@@H](Cc1ccc(O)cc1)C(=O)N[C@@H](CCCNC(=N)N)C(=O)N[C@@H](CC(C)C)C(=O)O)[C@@H](C)O	90.8% and 92.9%	90	76.6	82.2	58.6	72.7	75.1	94.9
Cc1cc(C)nc(NS(=O)(=O)c2ccc(N)cc2)n1 [Sulfamethazine Sodium Salt]	105% and 99.9%	102	106	106	100	106	88.5	113
CC(C)C(NC(=O)c1ccc2ccccc2n1)C(=O)NC(CC(=O)O)C(=O)COc1c(F)cccc1F (stereo unspecified)	104% and 106%	97.3	100	110	104	99.8	100	101
CN(C)CCCCC(=O)Nc1ccc(NC(=S)NC(=O)c2ccc(C(C)(C)C)cc2)cc1 [Tenovin-6]	2.61% and 5.21%	12.4	1.49	1.85	1.6	0.76	1.27	5.3
O=C(O)C(Cc1ccccc1[N+](=O)[O-])=NNc1nc(-c2ccc(Cl)c(Cl)c2)cs1	95.8% and 93.5%	87.9	94.2	114	91.8	92.2	84.8	94
CCCCOCc1ccc(O)c(OC)c1 [Vanillyl Butyl Ether]	98.9% and 92.9%	101	97.6	106	98.8	101	93.1	109
C[C@H](CCC(=O)NCC(=O)O)[C@H]1CC[C@H]2[C@@H]3[C@H](O)C[C@@H]4C[C@H](O)CC[C@]4(C)[C@H]3C[C@H](O)[C@]12C [Glycocholic acid]	107% and 108%	109	106	102	100	109	117	98
CC[C@@](C)(Nc1ccnc(-c2c[nH]c3ncccc23)n1)C(=O)NCC(F)(F)F [Decernotinib (VX-509)]	98.6% and 99.9%	104	95.1	96.2	88.8	106	85.1	92.2
CCCCCCCCCCCCCCCCCC(=O)O [Stearic acid]	107% and 111%	107	107	109	105	108	96.4	103
Cc1ccc(Sc2cncc3sc(C(N)=O)cc23)cc1	91.6% and 90.7%	90.6	95.7	102	89.3	100	68.8	69.4
CCC(C(=O)O)c1ccc(N2Cc3ccccc3C2=O)cc1 (stereo unspecified) [Indobufen]	92.1% and 90.3%	102	91.3	100	96.6	101	92.2	98.3
Cc1nn(C)c2nc(NNC(=O)Nc3cc(Cl)nc(Cl)c3)cc(C(C)C)c12	70.7% and 79.6%	70	82.1	61.8	83	83.8	50.5	55.4
C[C@@H]1[C@H]2c3cc4c(cc3O[C@@]35OCOC3=CC(=O)[C@H](C[C@H]1C)[C@@H]25)OCO4 [Sauchinone]	92.2% and 99.5%	100	87.5	92.9	55.1	94.9	87.6	86.8
CO[C@H]1O[C@@H]2O[C@@]3(C)CC[C@H]4[C@H](C)CC[C@@H]([C@H]1C)[C@@]24OO3 [Artemether]	84.4% and 83.7%	80.4	81	90.5	85.6	90.1	86.3	86.6
